Assay [1] is described as follows: qHTS assay to identify small molecule antagonists of the thyroid receptor (TR) signaling pathway - cell viability counter screen (AID 743064). Also: nearly all actives have a fitted effect of over 50% in size. Also: potency is read from the fitted curve at half-maximal effect. A digest of the protocol: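 GH3.TRE-Luc rat pituitary cells dosed after 4 hr plating, co-stimulated with T3 at 1 nM final, incubated 23.5 h at 37 C. Viability measured in the same wells by CellTiter-Fluor fluorescence after 30 min further at 37 C.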

The nature of assay [2]: qHTS assay to identify small molecule antagonists of the thyroid receptor (TR) signaling pathway (AID 743065). Also: nearly all actives have a fitted effect of over 55% in size. Also: potency is read from the fitted curve at half-maximal effect. An outline of the steps: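 GH3.TRE-Luc rat pituitary cells (two TREs driving luciferase) were dosed with compound, then stimulated with 1 nM T3 (final) for 23.5 h at 37 C. ONE-Glo luminescence was the read-out, with CellTiter-Fluor fluorescence as the cytotoxicity counter-screen.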

A short description of assay [3]: qHTS assay to identify small molecule antagonists of the estrogen receptor alpha (ER-alpha) signaling pathway - cell viability counter screen (AID 743074; calls by dose curve;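 also: HEK293 cells carrying ER-alpha-UAS-bla reporter stimulated with 17beta-estradiol; nearly all actives have a fitted effect of over 45% in size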; also: potency is read from the fitted curve at half-maximal effect).
For assay [4], the system named is thyroid hormone receptor (rat, GH3 cells). Briefly: qHTS assay to identify small molecule agonists of the thyroid receptor (TR) signaling pathway (AID 743066; calls by dose curve; also: potency is read from the fitted curve at half-maximal effect).
The target in assay [5] is Estrogen receptor (Homo sapiens) (UniProt P03372). Briefly: qHTS assay to identify small molecule antagonists of the estrogen receptor alpha (ER-alpha) signaling pathway (AID 743069; active = well fitted curve in the direction sought with a large enough effect in the signal ratio in the repeat runs, not every such curve was filed as active; the % refers to the signal ratio; also: potency is read from the fitted curve at half-maximal effect). A digest of the protocol: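 Beta-lactamase FRET fluorescence is read after 2 hr at room temperature with LiveBLAzer B/G substrate. Before that, ER-alpha-bla HEK293 cells sit 4 hr after plating, then receive compound plus 17beta-estradiol and incubate 18 hr at 37C.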

Assay [6] shares this target. The experiment in a line: qHTS assay to identify small molecule agonists of the estrogen receptor alpha (ER-alpha) signaling pathway (AID 743075; calls by dose curve;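 also: HEK293 GripTite cells with ER-alpha and UAS-driven beta-lactamase reporter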).
For assay [7] the target is unchanged. The experiment in a line: qHTS assay to identify small molecule agonists of the estrogen receptor alpha (ER-alpha) signaling pathway using the BG1 cell line (AID 743079). Also: nearly all actives have a fitted effect of over 20% in size. Also: potency is read from the fitted curve at half-maximal effect.
Assay [8] can be described thus: qHTS assay to identify small molecule antagonists of the estrogen receptor alpha (ER-alpha) signaling pathway using the BG1 cell line (AID 743080; calls by dose curve;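 also: BG1 cells stimulated with 17beta-estradiol alongside compound; nearly all actives have a fitted effect of over 25% in size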; also: potency is read from the fitted curve at half-maximal effect). To be noted: BG1Luc4E2 ERE-luciferase antagonist mode, luminescence; activity change, negative = inhibition: at 70.3 µM (top of the series). An outline of the steps:
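Readout is ONE-Glo luminescence, taken 30 min at room temperature after reagent addition, preceded by a CellTiter-Fluor viability read; BG1-Luc-4E2 cells had received compound and 17beta-estradiol for 21.5 h at 37 C.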

Assay [9] in a line: qHTS assay to identify small molecule antagonists of the estrogen receptor alpha (ER-alpha) signaling pathway using the BG1 cell line - cell viability counter screen (AID 743081).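 Also: compound given together with 17beta-estradiol as the ER stimulus; nearly all actives have a fitted effect of over 45% in size.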 Also: potency is read from the fitted curve at half-maximal effect.
The target in a further assay is Aromatase (Homo sapiens) (UniProt P11511). Briefly: qHTS assay to identify aromatase inhibitors (AID 743083). Also: nearly all actives have a fitted effect of over 55% in size. Also: potency is read from the fitted curve at half-maximal effect.

Molecules are shown by their SMILES. Several values for one entry are separate records, joined by “and”; a condition that tells them apart may be missing. Equal entries are not always repeated. Results filed as inconclusive are left out. More than one record can exist for a structure, and the calls need not agree. Activity calls are given as the source filed them. Unless noted, calls follow the shape of the dose curve; as a rule, active = well fitted curve in the direction sought with a large enough effect in the repeat runs; inconclusive = weak or mixed curves; inactive = no such curve, though single readings can be large; an effect the other way counts as inactive or inconclusive.
% is scaled to controls: 0 for no effect and ±100 for the full control effect.

Aromatase (Homo sapiens), sequence (P11511 whole entry, looked up): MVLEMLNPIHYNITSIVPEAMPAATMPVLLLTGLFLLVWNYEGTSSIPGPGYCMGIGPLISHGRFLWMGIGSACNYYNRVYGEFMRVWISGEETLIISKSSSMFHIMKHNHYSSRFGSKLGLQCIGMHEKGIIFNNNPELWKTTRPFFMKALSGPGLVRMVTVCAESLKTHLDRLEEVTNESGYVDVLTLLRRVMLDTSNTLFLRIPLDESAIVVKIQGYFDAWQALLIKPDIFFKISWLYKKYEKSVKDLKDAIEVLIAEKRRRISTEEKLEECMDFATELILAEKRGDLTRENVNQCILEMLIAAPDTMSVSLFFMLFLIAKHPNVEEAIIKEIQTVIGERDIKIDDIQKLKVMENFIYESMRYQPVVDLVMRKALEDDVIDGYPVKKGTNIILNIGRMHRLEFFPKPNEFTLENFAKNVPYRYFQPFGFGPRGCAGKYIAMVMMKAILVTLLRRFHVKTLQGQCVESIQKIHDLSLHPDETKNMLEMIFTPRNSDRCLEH
Estrogen receptor (Homo sapiens), sequence (P03372 whole entry, looked up): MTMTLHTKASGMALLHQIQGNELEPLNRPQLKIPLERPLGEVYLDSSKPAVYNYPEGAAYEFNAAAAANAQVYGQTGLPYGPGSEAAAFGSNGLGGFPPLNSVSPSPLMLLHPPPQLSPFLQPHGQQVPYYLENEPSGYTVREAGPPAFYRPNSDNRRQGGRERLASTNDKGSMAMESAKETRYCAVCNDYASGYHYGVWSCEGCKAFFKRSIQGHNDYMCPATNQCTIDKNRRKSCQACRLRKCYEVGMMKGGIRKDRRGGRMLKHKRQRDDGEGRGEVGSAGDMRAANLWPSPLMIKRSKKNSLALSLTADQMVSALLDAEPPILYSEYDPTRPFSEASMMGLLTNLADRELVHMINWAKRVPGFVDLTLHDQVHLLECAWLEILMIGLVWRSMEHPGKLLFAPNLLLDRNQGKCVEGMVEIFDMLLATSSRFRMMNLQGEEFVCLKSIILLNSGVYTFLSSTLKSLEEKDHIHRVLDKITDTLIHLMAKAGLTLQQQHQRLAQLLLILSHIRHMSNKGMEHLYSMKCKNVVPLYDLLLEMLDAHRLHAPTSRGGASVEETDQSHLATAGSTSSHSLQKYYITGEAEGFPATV

For `C1CCC(C(CC2CCCCN2)C2CCCCC2)CC1` (centres undefined), the Potency in assay [1] was 4.73 µM (active); in assay [2], 5.96 µM (active); in [3] it was 21.3 µM (active).

For the compound `COc1ccc2c(c1)c(CC(=O)O)c(C)n2C(=O)c1ccc(Cl)cc1`, the Potency entry in assay [1], in assay [2], in assay [4], in assay [5], in assay [3] and in [6] was “inactive” throughout. In addition, the Potency result (in assay [7]; in assay [8]; in [9]; with Aromatase (Homo sapiens)) was “inactive” throughout.

Turning to `Nc1c2c(nc3ccccc13)CCCC2`, the Potency result in [1], in assay [2], in assay [4], in assay [5], in [3] and in [6] was “inactive” in each case. Moreover, the Potency result (in assay [9]; in the assay with Aromatase (Homo sapiens)) was “inactive” throughout. The Potency entry in assay [7] is “inactive and 24.3 µM (active)”.

As to `CCCCCCCCCCCCCCCC[N+](C)(C)Cc1ccccc1`, the Potency in assay [1] is 18.8 µM (active) and 14.1 µM (active) and 24.8 µM (active); in assay [2], 11.9 µM (active) and 8.91 µM (active) and 22.1 µM (active); in [3], 19 µM (active) and 25.3 µM (active) and 31.4 µM (active); with Aromatase (Homo sapiens), 26.6 µM (active) and 50.1 µM (active) and 27.8 µM (active). Besides, the Potency result in assay [4], in [6] and in [9] was “inactive” in each case. Also, in assay [8], the activity change, negative = inhibition was -23.2% (active).

For `Nc1ccc(O)c([N+](=O)[O-])c1`, the Potency was 45.7 µM (active) in assay [1] and 34 µM (active) in [9]. Besides, the Potency result (in assay [2]; in assay [4]; in assay [6]; in assay [7]; in assay [8]; with Aromatase (Homo sapiens)) was “inactive” in each case.

Consider `Nc1ccc(S(N)(=O)=O)cc1`, for which the Potency result (in assay [1]; in assay [2]; in [3]; in [9]; with Aromatase (Homo sapiens)) was “inactive” each time. Also, the Potency entry in [4] is “inactive and 9.74 µM (active)”.

As for `CCc1nc(N)nc(N)c1-c1ccc(Cl)cc1`, the Potency in [1] is 62.1 µM (active); in assay [2], 10.6 µM (active) and 6.21 µM (active) and 9.69 µM (active); in [3], 7.02 µM (active); in assay [8] it was 23.7 µM (active); with Aromatase (Homo sapiens), “inactive and 55.3 µM (active)”. Besides, the Potency entry in assay [4], in assay [5], in [6] and in assay [9] was “inactive” each time.

Take `CN1CCC[C@H]1c1cccnc1`: the Potency result in assay [1], in assay [2], in assay [4], in [3], in assay [8] and in [9] was “inactive” in each case. Also, the Potency entry in the assay with Aromatase (Homo sapiens) is “inactive”.

Turning to `OC[C@H]1O[C@H](O[C@]2(CCl)O[C@H](CCl)[C@@H](O)[C@@H]2O)[C@H](O)[C@@H](O)[C@H]1Cl`, the Potency entry (in assay [1]; in assay [2]; in assay [4]; in [3]; in assay [9]; in the assay with Aromatase (Homo sapiens)) was “inactive” each time.

As to `CN1[C@@H]2CC(OC(=O)[C@H](CO)c3ccccc3)C[C@H]1[C@@H]1O[C@@H]12` (some centres undefined), the Potency result in [1], in assay [4], in assay [5], in assay [3], in [6] and in assay [8] was “inactive” throughout. The Potency result in assay [9] was “inactive”. In addition, in assay [7], the Potency entry was “inactive and 23.7 µM (active) and 48.6 µM (active)”.

Regarding `O=C1NC(=O)C(c2ccccc2)(c2ccccc2)N1`, the Potency result (in assay [1]; in assay [2]; in assay [4]; in [3]; in assay [9]; with Aromatase (Homo sapiens)) was “inactive” throughout.

`CN(C)C(=S)SC(=S)N(C)C`: the Potency in assay [1] is 2.11 µM (active) and 1.98 µM (active) and 433 nM (active); in [2], 1.68 µM (active) and 1.57 µM (active) and 306 nM (active); in [3], “inactive and 49 µM (active)”; with Aromatase (Homo sapiens), 2.98 µM (active) and 994 nM (active) and 243 nM (active). For the same compound, the Potency entry in assay [4] and in [9] was “inactive” each time.

Take `CC(=O)CC(c1ccccc1)c1c(O)c2ccccc2oc1=O` (centres undefined): the Potency entry in [1], in assay [2], in assay [4], in assay [3] and in assay [9] was “inactive” each time.

On to `CCCCNC(=O)NS(=O)(=O)c1ccc(C)cc1`, for which the Potency entry (in assay [1]; in assay [2]; in assay [4]; in [3]; in assay [9]; with Aromatase (Homo sapiens)) was “inactive” throughout.

Regarding `CC12CCC(CC1)C(C)(C)O2`, the Potency entry in assay [1], in [2], in assay [4], in assay [5], in assay [3] and in assay [6] was “inactive” each time. The Potency result (in assay [7]; in assay [8]; in assay [9]; with Aromatase (Homo sapiens)) was “inactive” each time.

Regarding `CCCCC(CC)C(=O)O` (centres undefined), the Potency entry (in assay [1]; in assay [2]; in assay [4]; in [3]; in [9]; in the assay with Aromatase (Homo sapiens)) was “inactive” throughout.

Consider `CN(C)CCOC(c1ccccc1)c1ccccc1`, for which the Potency in assay [1] is 26.6 µM (active) and 19.4 µM (active); in assay [2], 26.6 µM (active) and 48.6 µM (active); in [3] it was “inactive and 9.52 µM (active)”. Further, the Potency entry in assay [4], in assay [5], in assay [6], in assay [7], in [8] and in [9] was “inactive” in each case.

`Nc1c(N=Nc2ccc(-c3ccc(N=Nc4cc(S(=O)(=O)O)c5ccccc5c4N)cc3)cc2)cc(S(=O)(=O)O)c2ccccc12`: the Potency in assay [1] was 16.8 µM (active) and 27.3 µM (active); in [2], 10.6 µM (active) and 30.6 µM (active); in assay [9] it was 13.3 µM (active) and 24.3 µM (active). For the same compound, the Potency entry in assay [4] and in assay [3] was “inactive” in each case.

For `NS(=O)(=O)O`, the Potency result (in assay [1]; in assay [2]; in assay [4]; in [3]; in [9]; with Aromatase (Homo sapiens)) was “inactive” throughout.

Turning to `CNNCc1ccc(C(=O)NC(C)C)cc1`, the Potency result (in assay [1]; in assay [2]; in assay [4]; in assay [3]; in assay [9]; with Aromatase (Homo sapiens)) was “inactive” each time.

Take `NC(CO)(CO)CO`: the Potency entry in [1], in assay [2], in assay [5], in [3], in [6] and in [7] was “inactive” throughout. The Potency result (in assay [8]; in [9]; in the assay with Aromatase (Homo sapiens)) was “inactive” each time. In addition, the Potency entry in assay [4] was “inactive and 9.69 µM (active)”.

As to `NC1CCCCC1`, the Potency result in [1], in assay [2], in assay [4], in [5], in assay [3] and in [6] was “inactive” throughout. Further, the Potency entry (in [7]; in assay [8]; in assay [9]; with Aromatase (Homo sapiens)) was “inactive” in each case.

Consider `CCCCOC(=O)c1ccc(O)cc1`, for which the Potency entry (in assay [1]; in assay [2]; in assay [4]; in assay [3]; in [9]; in the assay with Aromatase (Homo sapiens)) was “inactive” each time.

For the compound `CC(C)C(=O)Nc1ccc([N+](=O)[O-])c(C(F)(F)F)c1`, the Potency entry in assay [1], in assay [4], in assay [3], in assay [6] and in assay [9] was “inactive” each time. Besides, the Potency in assay [2] was 62.9 µM (active); in assay [5] it was “inactive and 49 µM [inhibitor] (active)”; in assay [8], 29.8 µM (active) and 49.9 µM (active); with Aromatase (Homo sapiens), “inactive and 62.9 µM (active)”.

(Values after PubChem BioAssay (Tox21).)
